# In PubChem BioAssay (NCI):
# This is part of a sample that, as a whole, favours compounds with a hit. Of some 83,000 tested, about 20% had one in any assay.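 Note: values are percent growth. 100 is the growth of untreated cells, values between 100 and 0 indicate rising inhibition; between -100 and 0 indicates cell death.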 Values without a mark were called inactive. Activity calls are given as the source filed them.
# Tested on: OVCAR-4 ovarian
# Test: NCI-60 one-dose screen, 48 h (100 = growth as untreated, 0 = no growth, -100 = all killed)
# Conditions: 10 µM unless noted
# Experimental: Growth inhibition of the OVCAR-4 human tumor cell line is measured as a screen for anti-cancer activity. Cells are grown in 96 well plates and exposed to the test compound for 48 hours. Compounds are tested at a single concentration, which is 10^-5 M for most compounds. The reported endpoint is percent growth (GI% or GIPRCNT), where numbers from 0 - 100% represent growth inhibition, and numbers from -100% - 0 represent cell death. For example, a value of 40 represents 60% growth inhibition. A value of 0 means no net growth occurred over the course of the experiment. A value of -40 indicates 40% of cells at the beginning of the experiment died by the end of the experiment. A value of -100 means all cells are dead at the end of the experiment.
# NCI-60 Human Tumor Cell Lines Screen was performed using the standard one-dose NCI protocol, which is described in more detail at https://dtp.cancer.gov/discovery_development/nci-60/default.htm.
# Compounds with GIPRCNT values below 10 were considered active. Activity score was based on GIPRCNT using the following formula: […]
# Score is 0 for GIPRCNT values of 100 or above, 50 for GIPRCNT values of 0, and 100 for GIPRCNT values of -100.
row,Compound,growth
1,COc1ccc(/C=C2\Oc3cc(OCCCN4CCCC4)ccc3C2=O)c(OC)c1,90.3%
2,NC1N=C(SCC(=O)N2CCN(c3cc4c(cc3F)c(=O)c(C(=O)O)cn4C3CC3)CC2)NC(=O)/C1=C/c1ccc(Cl)cc1 (stereo not given),99.5%
3,Cc1ccc(C(=O)NCCCNc2nccc(-n3ccc4cccnc43)n2)cc1,96.3%
4,COc1cc(-c2nn(-c3cccc(NC(=O)Nc4cccc(C(F)(F)F)c4)c3)cc2-c2ccncc2)ccc1Cl,11.1%
5,O=[N+]([O-])c1ccc(-c2cn(-c3ccccc3)c(-c3ccccc3)n2)cc1,84.2%
6,O=C(Nc1ccc2c(c1)OCO2)C(=O)c1c[nH]c2cc(F)ccc12,50.7%
7,Cc1ccc(Nc2nnc(-c3ccc(Cl)cc3)o2)c(C)c1,82.1%
8,Cc1cccc(/C=N/Nc2cc(C)c3cccc(C)c3n2)n1,90.2%
9,O=C1/C(=C/c2ccc([N+](=O)[O-])cc2)CN(C(=O)CCN2CCC(=NO)CC2)C/C1=C\c1ccc([N+](=O)[O-])cc1,-8.21% (active)
10,COc1ccc(-c2ccc(-c3ccc(-c4ccc(C(=N)N)cc4)s3)s2)cc1OC,-53.2% (active)
11,CCOC(=O)C1=C(C)NC(C)=C(C(=O)OCC)C1(C)C,101%
12,C/C(=N/NC(=S)Nc1ccccc1)c1nc2ccc(Cl)cc2[nH]1,-79.3% (active)
13,O=c1[nH]c2ccc(Br)cc2c2c1C(c1ccc(Cl)cc1)c1c(ncn3nc(-c4ccco4)nc13)O2 (stereo not given),67.5%
14,CCN(CC)c1ccc(C(=N)c2ccc(N(CC)CC)cc2)cc1,12.7%
15,CCO/C=N/C1=C(C#N)C(c2ccc(Cl)cc2)c2c(c3ccccc3n(C)c2=O)O1 (stereo not given),68.6%
16,Cc1nn(-c2ccc([N+](=O)[O-])cc2)c2ncnc(NCCc3ccccc3)c12,109%
17,Nc1nnc(-c2ccc3ccccc3c2O)o1,81.2%
18,CCCCCCCCC(C)OC(=O)c1nn(C(C)=O)c2ccccc12 (stereo not given),99.1%
19,C=C[C@@H]1C[C@H](O)Cc2ccccc2N1,113%
20,COc1cc(/C=C/C(=O)c2c(C)nc3ccccc3c2C)ccc1OCCCCOc1cc2c(cc1OC)C(=O)N1CCC[C@H]1C=N2,-20.1% (active)

row,Compound,growth
1,O=[N+]([O-])c1ccc(/C=C/C2(CCl)OCCO2)cc1,102%
2,c1cc2[nH]ncc2cc1-c1nc2ccc3[nH]ncc3c2c2c1CCC2,57.9%
3,COc1cc(C(=O)/C=C/c2c(C)n([O-])c3ccc(C(F)(F)F)cc3[n+]2=O)cc(OC)c1OC,89.5%
4,CC1CN(c2oc(-c3ccccc3)nc2C#N)CC(C)O1 (stereo not given),99.4%
5,COc1cc2c(cc1O)CCN1C[C@@H](CC(C)C)[C@@H](O)C[C@@H]21,98.6%
6,CC(=O)OC[C@]12CC[C@H]3[C@@H](C[C@H]4O[C@]45CC=CC(=O)[C@]35C)[C@]1(O)CC[C@@]2(O)[C@@](C)(O)C1CC(C)=C(C)C(=O)O1 (stereo not given in full),19.8%
7,CCCCN(CCCC)c1ccc(C(=N)c2ccc(N(CCCC)CCCC)cc2)cc1,-79.3% (active)
8,Cc1ccc(/C=C2\CN(C(=O)CCN3CCC(=NO)CC3)C/C(=C\c3ccc(C)cc3)C2=O)cc1,20.9%
9,CC12CCC3C4(C)COC(c5ccco5)OC4CCC3(C)C1CC(C1=CCOC1=O)O2 (stereo not given),103%
10,Cc1cc(N/N=C/c2nc(-c3ccccc3)oc2C)c2cc(Cl)ccc2n1,-89.6% (active)
11,O=C(Nc1cccc(-n2cc(-c3ccncc3)c(-c3ccc(Cl)c(O)c3)n2)c1)c1ccccc1,40.7%
12,O=C(Nc1cccc(-n2cc(-c3ccncc3)c(-c3ccc(Cl)c(O)c3)n2)c1)Nc1cccc(C(F)(F)F)c1,41.5%
13,CCO/C=N/C1=C(C#N)C(c2ccc(Cl)cc2)c2c(c3ccc(C)cc3[nH]c2=O)O1 (stereo not given),85%
14,Cc1cc(C)n(-c2nnc3n2N=C(c2ccc(-c4ccccc4)cc2)CS3)n1,74.7%
15,CC(C)(C)n1cc(-c2ccnc(NCCCNS(=O)(=O)c3ccc(Cl)cc3)c2)c(-c2cccc(O)c2)n1,23.4%
16,Cc1nc2cncc(C#Cc3cncc(C(=O)Nc4ccc(CN5CCN(C)CC5)c(C(F)(F)F)c4)c3)c2nc1C,13.7%
17,COc1cccc(-c2cc3c(O)cc(C#N)cc3[nH]2)c1,83.7%
18,CC(C)OC(=O)N1CCOCC1,95.5%
19,Clc1ccc2c(NC3CCC(NC4CCCCC4)CC3)ccnc2c1 (stereo not given),50%
20,CCOC(=O)c1ccc2c(c1)nc(-c1ccc(OCc3ccccc3)c(OC)c1)n2-c1cc(C(C)(C)C)[nH]n1,76.4%
